Compound activity as filed in PubChem BioAssay.
HPGD inh = inhibitors of human 15-hydroxyprostaglandin dehydrogenase (HPGD); P15428; purified HPGD, NADH fluorescence kinetic, PGE2 substrate; Potency, µM, for inactives: at the highest dose activity change, negative = inhibition, actives largely listed as inhibitors; hit rate 4.3% among 150,000; AID 894; active = well fitted inhibition curve with a large enough effect, not every such curve was filed as active; inconclusive = small, poorly fitted or top-dose-only effect, or another doubt; inactive = no such curve, though single readings can be large or run the other way; note: potency is the fitted concentration of half-maximal effect; % is set by controls: 0 for no effect and ±100 for the full control effect
Target sequence (P15428 whole entry, looked up): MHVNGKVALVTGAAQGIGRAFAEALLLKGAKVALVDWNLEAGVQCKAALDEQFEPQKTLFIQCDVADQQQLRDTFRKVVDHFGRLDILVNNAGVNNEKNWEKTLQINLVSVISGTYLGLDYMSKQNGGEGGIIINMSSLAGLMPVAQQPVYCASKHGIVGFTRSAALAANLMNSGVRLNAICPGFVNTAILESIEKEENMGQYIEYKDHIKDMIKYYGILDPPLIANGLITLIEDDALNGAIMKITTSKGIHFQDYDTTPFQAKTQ
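NADH formation kinetics: reaction with 30 uM PGE2 and 1 mM NAD+ (final), 20 nM enzyme, Tris-HCl pH 8 with Tween 20, after 15 min compound preincubation at room temperature. Fluorescence change, last versus first of five reads.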
HTT cytoprotect = cytoprotection in Huntington HTT-Q103 PC12 cell model; PC12 HTT-Q103 induced, cytoprotection, ATP luminescence, 40 h; Potency, µM (doses to about 56.4 µM), without a hit: cytoprotection (ATP increase), usual class: activators; hit rate 0.14% among 230,000; AID 1471; note: potency is the fitted concentration of half-maximal effect; % of control where 0% means no effect; nearly all actives have a fitted effect of over 45% in size
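Compounds were screened for protection of PC12 cells against cell death after tebufenozide induction (100 nM final) of mutant Huntingtin exon 1 (Q103) fused to GFP.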
IMPase Li inh = IMPase inhibition in cells with lithium potentiation; AID 1457; hit rate 0.35% among 210,000; Potency, µM (doses to about 59.4 µM), for inactives: at the top dose activity, negative = IMPase inhibition, actives largely listed as inhibitors; CHO-M1 cells, IP1 TR-FRET (IP-One), carbachol + lithium;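 note: IP1 builds up when IMPase is blocked and the TR-FRET signal falls; potency is the fitted concentration of half-maximal effect; plate controls were basal vehicle for no effect and high inhibitor control for full effect; nearly all actives have a fitted effect of over 50% in size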
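Readout is a homogeneous TR-FRET IP1 immunoassay (Ex 320, Em 665 and 620), where raised cytosolic IP1 lowers signal. Cells were CHO-M1 treated 30 min at 37C with test compounds plus a little lithium; AC50 values came from Hill-equation fitting.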
IMPase inh = cell-permeable inhibitors of inositol monophosphatase (IMPase). P97697. AID 901. CHO-M1 cells, IP1 accumulation, HTRF TR-FRET ratio. 120,000 tested, under 10 active. inhibition (IP1 accumulation), % at 46.1 µM; active = well fitted curve in the direction sought with a large enough effect in the signal ratio, not every such curve was filed as active; inconclusive = small, poorly fitted or top-dose-only effect, or a change in a side signal; inactive = no such curve, though single readings can be large or run the other way; the % refers to the signal ratio;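 note: cells stimulated with carbachol in lithium chloride buffer; plate controls were DMSO basal wells for no effect and reference inhibitor wells for full effect; higher means more IMPase inhibition seen as more IP1 and lower FRET ratio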
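Elevated IP1 in lysates lowers TR-FRET signal (665/620 ratio and 620 channel reported). Cells were CHO-M1, given carbachol (50 uM as added) plus 50mM LiCl, pH 7.4, 30 min, 37C; compounds titrated up to 46 uM; AC50 by Hill equation.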
ALDH1A1 block = ALDH1A1 (human) enzyme inhibition; P00352; Purified ALDH1A1, NADH fluorescence, propionaldehyde substrate; Potency, µM (highest dose often 75.3 µM), without a hit: at the top dose activity, negative = inhibition, actives largely listed as inhibitors; hit rate 7.3% among 220,000; active = well fitted inhibition curve with a large enough effect, not every such curve was filed as active; inconclusive = small, poorly fitted or top-dose-only effect, or another doubt; inactive = no such curve, though single readings can be large or run the other way;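 note: potency is the fitted concentration of half-maximal effect; plate controls were no enzyme wells and a reference inhibitor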
Target sequence (P00352 whole entry, looked up): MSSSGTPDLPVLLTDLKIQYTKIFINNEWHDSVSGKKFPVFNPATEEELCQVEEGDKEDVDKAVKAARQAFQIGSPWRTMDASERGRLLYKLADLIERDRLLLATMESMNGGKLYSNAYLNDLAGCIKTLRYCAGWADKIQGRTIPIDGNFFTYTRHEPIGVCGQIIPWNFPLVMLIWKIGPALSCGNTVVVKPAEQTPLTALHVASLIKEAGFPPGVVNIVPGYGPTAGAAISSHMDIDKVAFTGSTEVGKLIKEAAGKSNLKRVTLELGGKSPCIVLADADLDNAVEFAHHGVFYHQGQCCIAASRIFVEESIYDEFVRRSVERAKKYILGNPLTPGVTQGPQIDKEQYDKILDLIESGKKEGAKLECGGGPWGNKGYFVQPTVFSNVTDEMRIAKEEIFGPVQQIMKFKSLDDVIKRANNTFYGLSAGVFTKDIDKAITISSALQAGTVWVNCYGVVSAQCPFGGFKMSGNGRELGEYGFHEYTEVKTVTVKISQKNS
HttQ103 aggreg = reduces HttQ103-GFP aggregates in PC12 cells; Potency, µM (titrated, usually from 46.1 µM), for the others: at the top dose activity change, negative = inhibition, actives largely listed as inhibitors; PC12 HttQ103-GFP aggregates, Acumen cytometry, 40 h; AID 1688; hit rate 1.1% among 220,000; note: potency is the fitted concentration of half-maximal effect; % is set by controls: 0 for no effect and ±100 for the full control effect; nearly all actives have a fitted effect of over 60% in size
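PC12 cells stably carrying ecdysone-inducible HTT exon 1 Q103–GFP were induced with tebufenozide (100 nM final) and treated with library compounds in titration. GFP aggregates in lysates were counted by laser scanning cytometry.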
* marks the source's active call; other numbers are inactive results; ? = inconclusive; . = no result shown; ! = not confirmed by another sample; [ ] = another dose, or the depositor's remark. Shown are actives, neighbours in structure and some others; about 9.4% of the full set was active somewhere. Unless noted, calls come from the whole dose curve; as a rule, active = well fitted curve in the direction sought with a large enough effect; inconclusive = small, poorly fitted or top-dose-only effect, or another doubt; inactive = no such curve, though single readings can be large; an effect the other way counts as inactive or inconclusive.

SMILES | HPGD inh | HTT cytoprotect | IMPase Li inh | IMPase inh | ALDH1A1 block | HttQ103 aggreg
COC(=O)CN1C(=O)C(O)(CC(=O)c2ccc(C)cc2)c2ccccc21 (configuration not stated) | 5% | 9%[10 µM] | 14%[38.3 µM] | -3 | 8.9µM* | -11%
Cc1cccc(-n2c(SCC(=O)NCc3ccco3)nc3ccccc3c2=O)c1 | -7% | -6% | -3%[38.3 µM] | 0 | 0% | -24%
N[C@@H](C(=O)O)c1cc(O)ccc1Cl | -28% | -41%[1.9 µM] | 12% | -3 | -8% | .
COc1ccccc1OCC(=O)NC1CCCCCC1 | 10µM* | -3% | -17%[38.3 µM] | ? | ? | -1%
O=c1c(O)c(-c2ccc(O)cc2)oc2cc(O)cc(O)c12 | 28µM*! | ? | 34% | 20 | -6%[20.9 µM] | .
CN(C)c1ccc(-c2nc(N(C)Cc3ccco3)c3ccccc3n2)cc1 | ? | -56% | 16% | . | ? | .
Cc1ccc(-c2cn(-c3ccccc3)c3[n+]2CCCS3)cc1 | -8% | -84%[10 µM] | 26%[38.3 µM] | 14 | -2% | 1.8µM*
COc1ccccc1NCC(=O)NNCC(=O)Nc1ccc(F)c(Cl)c1 | . | -46% | -3% | . | -5% | 14%
O=C(NC(=S)Nc1ccccc1N1CCOCC1)c1sc2ccccc2c1Cl | -15% | 13%[10 µM] | -4% | . | ? | 6%
CN(C)C(=S)Nc1nc2ccccc2s1 | . | -23%[10 µM] | 0% | . | 7.9µM* | 4%[9.22 µM]
C=C(C)C(O)/C=C/c1ccc(C)cc1 (configuration not stated) | . | -3%[10 µM] | . | . | -1%[13.5 µM] | .
N[C@H](C(=O)O)[C@H](N)C(=O)O | -1% | 0%[10 µM] | 0% | . | -1%[13.5 µM] | .
CCN(CC)c1ccc(/C=N/NC(=O)c2cnccn2)cc1 | . | -152% | 14% | . | 22µM* | 17%
COc1ccc(-c2nc3cnc(N4CCOCC4)nc3n(C[C@H]3CCCO3)c2=O)cc1 | . | -30% | -3% | . | ? | .
COc1ccnc(CSC(N)=Nc2ccccc2OC)c1 | -8% | -1%[1.9 µM] | 33% | -4 | 25µM* | ?
Cc1ccc(S(=O)(=O)N[C@@H]2COC(=O)C/C=C\[C@H](C)COC(=O)N[C@@H](C)C(=O)C/C=C\[C@H]2C)cc1 | . | 5%[10 µM] | . | . | -15%[13.5 µM] | .
C[C@H]1Cc2c(COc3ccccc3)nc3c(c2CO1)CN(S(=O)(=O)c1ccc2c(c1)OCCN2C)CC3 | -10% | -8%[10 µM] | 7% | . | -15%[13.5 µM] | .
N#CCCn1c(=O)c(-c2ccc(Cl)cc2)nc2cnc(Oc3cccc(Cl)c3)nc21 | -7% | -30% | 11µM* | . | ? | .
COc1cc(CNC(=O)c2ccc(Cn3nc(C)c(Cl)c3C)o2)cc(OC)c1 | -5% | -6% | 1%[38.3 µM] | -10 | -9% | -20%
COc1ccc(OC)c(C2C(C#N)=C(N)Oc3cc(N)ccc32)c1 (configuration not stated) | -7% | 10% | 19%[38.3 µM] | 8 | 11µM* | 8%
COc1ccccc1OCCCOc1ccc([N+](=O)[O-])cc1Cl | 16µM* | -12% | -19%[38.3 µM] | 14 | -3% | -11%
COc1ccc(S(=O)(=O)Nc2cc3c(cc2N2CCOCC2)n(C)c(=O)n3C)cc1 | . | . | . | 5 | . | .
CC(=O)c1cccc(NC(=S)NC(=O)CC(C)C)c1 | 16µM* | 21% | 23%[38.3 µM] | -1 | 4% | -3%
CCOC(=O)c1ccc(Nc2nc3ccc(C(=O)c4ccccc4)cc3n3c(C)nnc23)cc1 | . | . | . | 22 | . | .
O=c1cc(CO)oc(C(Nc2ccccn2)c2cccc(F)c2)c1O (configuration not stated) | -14% | 15%[10 µM] | 24%[38.3 µM] | -1 | 32µM* | 17%
SMILES | HPGD inh | HTT cytoprotect | IMPase Li inh | IMPase inh | ALDH1A1 block | HttQ103 aggreg
N#C/C(=C/c1ccc(O)c([N+](=O)[O-])c1)C(=O)Nc1ccccc1 | . | -57% | -4% | . | ? | 17%
CC(C)c1cccc2cc3c(nc12)-c1cccc(=O)n1C3 | ? | 19% | -1% | . | ? | .
COc1ccc(CNC(=O)c2cccs2)cc1 | 14µM* | 8% | -22%[38.3 µM] | 0 | ? | -5%
S=c1[nH]nc(-c2ccco2)n1/N=C/c1ccc(Cl)cc1Cl | 2.2µM* | -23% | -6%[38.3 µM] | -1 | ? | -24%
CN1CCN(C(=O)/C=C/c2ccc3c(c2)OCO3)CC1 | ? | . | 3% | . | 0% | 7%
CCn1cc(C(=O)N2CCN(c3ccc([N+](=O)[O-])cc3)CC2)c(=O)c2ccc(C)nc21 | . | -13% | -4% | . | 25µM* | -21%
COC(=O)c1c(CSc2ccc(Cl)cc2)noc1C(=O)NCc1ccco1 | 22µM* | -11% | 19%[38.3 µM] | 5 | ? | -8%
CS(=O)(=O)N(Cc1ccco1)Cc1ccccc1Cl | ? | 7% | 11%[38.3 µM] | 3 | -5% | -16%
c1ccc(C(c2ccccc2)N2CCC3(CCNCC3)CC2)cc1 | -9% | 6% | 24% | . | 1% | .
COc1cccc(-n2c(SCC(=O)NCCC3=CCCCC3)nc3n[nH]c(C)c3c2=N)c1 | -17% | -40% | 10%[38.3 µM] | -1 | 20µM* | -13%
CCCCn1nnnc1SCC(=O)Nc1sc2c(c1C#N)CCCC2 | -14% | -15%[10 µM] | 8%[38.3 µM] | -8 | 28µM* | ?
Cc1ccc(S(=O)(=O)/C(C#N)=C/c2c(N3CCC(C(N)=O)CC3)nc3c(C)cccn3c2=O)cc1 | 3.5µM* | -1% | 10%[38.3 µM] | 9 | ? | -20%
Cc1ccc(CSCC(=O)N2CCOCC2)cc1 | -14% | 15%[10 µM] | 7%[38.3 µM] | -10 | 25µM* | 4%
Fc1ccc(/C=N/N2CCOCC2)c(F)c1 | . | 0.71µM* | ? | . | 2% | -6%
O=C(c1ccco1)n1nc(-c2ccco2)nc1SCc1ccccc1 | ? | -54% | 20%[38.3 µM] | 2 | -5% | -12%
COc1ccc(NC(=O)Cn2c(C)cc(=O)c3ccccc32)cc1 | -11% | . | 5% | . | 4% | 6%
COc1ccc(CN(C(=O)c2cnccn2)C(C(=O)Nc2ccc(F)cc2)c2ccccc2)cc1 (configuration not stated) | -9% | 21%[10 µM] | 10% | 4[0.0738 µM] | 10µM* | -9%
